In the library only some 2.4% were active in any assay of this set; here they are far more common.
D2 antag: HTS Assay for Allosteric Antagonists of the Human D2 Dopamine Receptor: Primary Screen for Antagonists; AID 485344, 2010; 340,000 compounds, 2% hits; D(2) dopamine receptor (Homo sapiens), P14416; HEK293 TREx D2 cells, calcium flux, dopamine EC80; inhibition, % at 10 µM; in the data active = inhibition above about 30%; inactive = below that, where a call was filed
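Inhibition of EC80 dopamine-driven calcium flux, recorded kinetically, defines activity here; cells are a tetracycline-induced HEK293 T-REx line expressing force-coupled D2.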
D2 ag-1: Beta-Arrestin HTS for Positive Allosteric Modulators of the Human D2 Dopamine Receptor: Agonists | activation, % (concentration not given with the values) | 360,000 compounds, 0.084% hits | D(2) dopamine receptor (Homo sapiens), P14416 | DiscoveRx PathHunter D2 beta-arrestin, luminescence, 90 min; 100% = 57 uM dopamine signal; in the data active = activation above about 40%; inconclusive = between about 15% and that limit
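Agonist mode: compounds alone added to overnight-plated D2 PathHunter cells for 90 min at 37 C, with 57 uM final dopamine (EC100) defining full response. Beta-arrestin recruitment detected by chemiluminescent reagent, read after 1 h at ambient temperature.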
D2 PAM-1: HTS Assay for Positive Allosteric Modulators of the Human D2 Dopamine Receptor: Primary Screen for Potentiators; HEK293 T-REx D2, calcium flux, EC20 dopamine potentiation; 340,000 compounds, 0.34% hits; D(2) dopamine receptor (Homo sapiens), P14416; potentiation, % at 10 µM;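 active = potentiation over 3 SD above the plate norm, cut at about 30% in these data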
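Tetracycline-induced Hek293 Trex D2 cells, force-coupled to calcium, loaded with no-wash calcium dye. Compound added with 180 s kinetic read for agonism, then EC20 dopamine and a further 180 s read for potentiation.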
D2 PAM-2: Beta-Arrestin HTS for Positive Allosteric Modulators of the Human D2 Dopamine Receptor: Potentiators; D(2) dopamine receptor (Homo sapiens), P14416; DiscoveRx D2 beta-arrestin cells, luminescence, 90 min; 100% = 57 uM dopamine signal; potentiation, % (no concentration beside the values); 360,000 compounds, 0.23% hits; in the data active = potentiation above about 50%; inconclusive = mostly about 30% to 49%
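PathHunter beta-arrestin assay in DiscoveRx D2 cells. Compounds were added with an EC20 of dopamine (50 nM final) for 90 min at 37 deg C. Luminescence was read 1 h after detection reagent, with 57 uM dopamine as the EC100 control.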
D2 ag-2: HTS Assay for Allosteric Agonists of the Human D2 Dopamine Receptor: Primary Screen for Agonists. D(2) dopamine receptor (Homo sapiens), P14416. HEK293 T-REx D2 cells, calcium flux agonist mode. activation, % at 2 µM. 340,000 compounds, 0.53% hits. AID 485358, 2010;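 active = activation over 3 SD above normal in the single-dose calcium agonist read, cut at about 30% in these data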
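In this primary screen, compounds producing a positive calcium signal within 180 s of addition to tetracycline-induced, force-coupled HEK293 Trex D2 cells are flagged; cells are dye-loaded with a no-wash calcium kit beforehand.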
D3 ag: qHTS of D3 Dopamine Receptor Agonist: D3 Dopamine Receptor B-arrestin Agonist Confirmatory Assay | Potency, µM (titrated, usually from 76.9 µM), most hits filed as activators | shares compounds with D2 ag-2 | DiscoveRx D3 beta-arrestin cells, luminescence, 90 min | 2,300 compounds, 4% hits; note: nearly all actives have a fitted effect of over 70% in size
Target sequence (P35462 whole entry, looked up): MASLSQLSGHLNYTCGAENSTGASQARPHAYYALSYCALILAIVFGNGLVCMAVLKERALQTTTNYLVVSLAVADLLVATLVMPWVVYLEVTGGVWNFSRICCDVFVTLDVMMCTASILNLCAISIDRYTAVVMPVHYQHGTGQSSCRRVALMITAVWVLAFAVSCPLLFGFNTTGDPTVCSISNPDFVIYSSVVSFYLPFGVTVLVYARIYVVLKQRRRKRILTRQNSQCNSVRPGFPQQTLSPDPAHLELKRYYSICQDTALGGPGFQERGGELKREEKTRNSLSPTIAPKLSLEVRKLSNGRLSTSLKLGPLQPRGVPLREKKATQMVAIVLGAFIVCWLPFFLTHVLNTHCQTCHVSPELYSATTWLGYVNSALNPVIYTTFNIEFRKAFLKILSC
D2 ag-3: qHTS of D3 Dopamine Receptor Agonist: D2 Dopamine Receptor B-arrestin Agonist Counterscreen; shares compounds with D2 ag-2; DiscoveRx PathHunter D2 beta-arrestin, luminescence, 90 min; response scale: percent relative to full dopamine signal; Potency, µM (top dose mostly 76.9 µM), usual class: activators; 2,300 compounds, 5.9% hits; AID 720507, 2013; note: nearly all actives have a fitted effect of over 70% in size
Large screens that a line does not name were inactive (follow-up assays come after a bar, where shown). Unless noted, calls come from the whole dose curve; as a rule, active = well fitted activation curve with a large enough effect; inconclusive = small, poorly fitted or top-dose-only effect; inactive = flat fitted curve, though single readings scatter.

COc1ccc(C)cc1NC(=O)CCN1CCN(c2ccccc2F)CC1	D2 antag 80, D2 ag-2 74 | D3 ag inactive | D2 ag-3 inconclusive
CCOC(=O)N1CCN(C(=O)COC(=O)COc2c(C)cc(C)cc2C)CC1	none (no result: D2 antag, D2 PAM-1, D2 ag-2)
COc1ccc([C@H]2CC(=O)C=C(c3ccc4cc[nH]c4c3)C2)cc1	none | D3 ag inactive | D2 ag-3 inactive
Cc1cnc(C(=O)N2CCCC(N3CCN(c4cccc(C(F)(F)F)c4)CC3)C2)cn1 (configuration not stated)	none | D3 ag inactive | D2 ag-3 inactive
O=C(CCc1nnc2n(Cc3ccccc3Cl)c(=O)c3ccccc3n12)NCCCN1CCOCC1	none
COc1ccc([C@H]2CC(=O)C=C(c3cccc(OCc4ccccc4)c3)C2)cc1	none | D3 ag inactive | D2 ag-3 inactive
CCCC(C)C(=O)Nc1ncc(S(=O)(=O)c2ccc([N+](=O)[O-])cc2)s1 (configuration not stated)	none | D3 ag inconclusive | D2 ag-3 inactive
COc1cccc(S(=O)(=O)NCc2ccc(C(=O)N3CCN(c4ccccc4OC)CC3)cc2)c1	none (no result: D2 antag, D2 ag-1, D2 PAM-2, D2 ag-2) | D3 ag inactive | D2 ag-3 inactive
Clc1ccc(SCCOCCN2CCCCC2)cc1	none
CC(C)N1C(=O)/C(=C\c2nc3ccccc3c(=O)[nH]2)c2ccccc21	none
CCOC(=O)C1CCN(CC(O)COc2ccc(C(C)=O)cc2)CC1 (configuration not stated)	D2 antag 30.8, D2 ag-2 41.0 | D3 ag inactive | D2 ag-3 inactive
CCOC(=O)C(NCCc1ccccc1)(NC(=O)CC)C(F)(F)F (configuration not stated)	none | D3 ag inactive | D2 ag-3 inactive
COc1ccc(OCCN2CCN(C(=O)c3ccc(OC)cc3)CC2)cc1	D2 ag-2 42.1 | D3 ag 0.447µM | D2 ag-3 inactive
O=C(Nc1ccc(N2CCOCC2)cc1)c1ccc(S(=O)(=O)N2CCCCC2)cc1	none | D3 ag inactive | D2 ag-3 inactive
CC(OC(=O)Cn1cnc2ccccc2c1=O)C(=O)N(C)c1ccccc1 (configuration not stated)	none
CSc1nc2ccc(NC(=O)c3ccc(=O)n(C)n3)cc2s1	none | D3 ag inactive | D2 ag-3 inactive
CCOc1cc(CN2CCN(c3ncccn3)CC2)ccc1OC	D2 antag 77, D2 ag-1 inconclusive, D2 ag-2 78 | D3 ag inactive | D2 ag-3 inconclusive
Cc1c(C(=O)O)sc2nc(/C=C/c3cccc(F)c3)[nH]c(=O)c12	none
CCOC(=O)c1c(C)oc2c1c(C=NCCO)c(O)c1ccccc12	none
CCc1ccccc1NC(=O)c1cc(-c2cccc(O)c2)on1	none (no result: D2 antag, D2 PAM-1, D2 ag-2) | D3 ag inactive | D2 ag-3 inactive
Cc1cc(C)c2c(=O)n(CC(=O)NCCCN3CCN(c4ccccc4F)CC3)sc2n1	D2 antag 53.5, D2 ag-2 83.3 | D3 ag inactive | D2 ag-3 inactive
COc1ccc(NC(=O)c2cc(C3CCCCN3C(=O)c3ccc(C#N)cc3)on2)c(C)c1 (configuration not stated)	none (no result: D2 antag, D2 PAM-1, D2 ag-2)
O=[N+]([O-])c1cccc(C=NNc2ccc3ccccc3n2)c1O	none (no result: D2 antag, D2 PAM-1, D2 ag-2)
CCCCN(C)CCCNC(=O)c1cn(CC)c2ccc(S(=O)(=O)N3CCOCC3)cc2c1=O	none
COCCNC(=O)C1CC2Cn3c(nc4cc(Cl)c(Cl)cc43)C2N1C (configuration not stated)	none
CC(C)NCCCCOc1cccc(Br)c1	none
OCCN1CCN(CCOc2cccc(Cl)c2)CC1	D2 antag 76.0, D2 ag-2 33.0 | D3 ag inconclusive | D2 ag-3 inactive
O=C(c1ccco1)N1CCN(Cc2cccc3ccccc23)CC1	D2 antag 76.0, D2 ag-2 57.6 | D3 ag inconclusive | D2 ag-3 inconclusive
Cc1noc(C)c1COc1ccc(C(=O)N(C)CCOc2ccccc2)cc1	none | D3 ag inactive | D2 ag-3 inactive
CCN1CCN(CCNC(=O)Cn2c(=O)c3cccn3c3ccc(F)cc32)CC1	none
Cc1c(Cc2ccccc2)c(=O)oc2c(O)c(O)ccc12	D2 antag 34, D2 ag-2 54 | D3 ag inconclusive | D2 ag-3 inactive
CC1CCCN(C(=S)Nc2ccc(Nc3ccccc3)cc2)C1 (configuration not stated)	none
COc1ccc(N2CCN(C(=O)CCCNC(=O)Cn3cnc4sc(C)c(C)c4c3=O)CC2)cc1	D2 ag-2 44.5 | D3 ag inactive | D2 ag-3 inactive
O=C(CN1CCN(c2ncccn2)CC1)NCc1ccccc1	D2 ag-2 50.4 | D3 ag inactive | D2 ag-3 inactive
Cc1ccc(S(=O)(=O)NCCC(=O)NCCCSc2ccccc2)cc1	none | D3 ag inactive | D2 ag-3 inactive
COCCCn1c(SCC(=O)NC2CCS(=O)(=O)C2)nnc1-c1ccc(Cl)cc1 (configuration not stated)	none | D3 ag inactive | D2 ag-3 inactive
Nc1c2c(nc3ccn(-c4ccccc4)c(=O)c13)CCCCC2	none
CCCNC(=O)C1(C)CCCN(C(=O)c2cc(C(C)(C)C)nn2C)C1 (configuration not stated)	none (no result: D2 antag, D2 PAM-1, D2 ag-2)
NC(=O)CSc1nccn1Cc1ccccc1	D2 antag 45 | D3 ag inactive | D2 ag-3 inactive
COc1ccc(C2C(C(=O)c3ccco3)=C(O)C(=O)N2c2nnc(C)s2)cc1 (configuration not stated)	none
COc1cc(OC)cc(-c2c(-c3cccs3)c3cc(-c4ccc(SC)cc4)ccc3n2C)c1	D2 antag 58 | D3 ag inactive | D2 ag-3 inactive
CSc1nc2ccc(NC(=O)c3ccc(=O)[nH]c3)cc2s1	D2 ag-2 49 | D3 ag inactive | D2 ag-3 inactive
Cc1ccc(CCNC(=O)CNC(=S)N(Cc2ccccc2)Cc2cccnc2)cc1	none
